# According to PubChem BioAssay (NCATS):
# Inconclusive results are not listed. A call without a number means that no potency is given here. Values without a mark were called inactive. The source made the active and inactive calls. The call rests on the fitted dose curve; in most records, active means well fitted cell-killing curve with a large enough effect; inconclusive means small, poorly fitted or top-dose-only effect; inactive means no such curve, though single readings can be large or run the other way.
# Assay: qHTS of pediatric cancer cell lines to identify multiple opportunities for drug repurposing: Primary screen for A673 cells (AID 1347092); further: nearly all actives have a fitted effect of over 45% in size
# Settings: A673 Ewing sarcoma viability, CellTiter-Glo ATP luminescence, 48 h; series mostly up to 46 µM
# Procedure, shortened: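 A673 cells (500-1,000 cells/well in growth media) were pre-incubated 5 h at 37 degrees C, then exposed to compounds for 48 h. Viability was read as CellTiter-Glo luminescence; concentration-response curves came directly from the primary screen.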
Structure (SMILES),Potency,"activity change, negative = cytotoxic"
C=CCn1c(=O)n([C@@H]2O[C@H](CO)[C@@H](O)[C@H]2O)c2nc(N)[nH]c(=O)c21,inactive,
O=C1c2c(O)cccc2Cc2cccc(O)c21,inactive,
CC1(C)OC(=O)NC1=O,inactive,
CCOc1ccc2ccccc2c1C(=O)N[C@@H]1C(=O)N2[C@@H]1SC(C)(C)[C@@H]2C(=O)O,inactive,
CC1CC(OC(=O)C(O)c2ccccc2)CC(C)(C)N1C (stereo not drawn),inactive,
OCC(CO)N[C@H]1C[C@](O)(CO)[C@@H](O)[C@H](O)[C@H]1O,inactive,
CCn1cc(C(=O)O)c(=O)c2cnc(N3CCNCC3)nc21,inactive,
CC1(C)CO[C@@H](CC(=O)O)CN1,inactive,
CCCCC(CC)COC(=O)c1ccccc1O (stereo not drawn),inactive,
CCN(CC)C(=O)Nc1ccc(OCC(O)CNC(C)(C)C)c(C(C)=O)c1 (stereo not drawn),inactive,
C[C@@H]1CC[C@@]2(OC1)O[C@H]1C[C@H]3[C@@H]4CC[C@H]5C[C@@H](O)CC[C@]5(C)[C@H]4CC(=O)[C@]3(C)[C@H]1[C@@H]2C,,9.64% [at 4.84 µM]
C[C@@H]1CN(c2c(F)c(F)c3c(=O)c(C(=O)O)cn(C4CC4)c3c2F)C[C@H](C)N1,inactive,
Cc1ccc(C(C)C)cc2c(C)ccc1-2,inactive,
Cc1cc(O)cc2c1O[C@](C)(CCC[C@H](C)CCC[C@H](C)CCCC(C)C)CC2,inactive,
COc1ccc(S(=O)(=O)Nc2nnc(CC(C)C)s2)cc1,inactive,
CCCCN1CCCC[C@H]1C(=O)Nc1c(C)cccc1C,inactive,
CC(=O)CCC(=O)O,inactive,

Structure (SMILES),Potency,"activity change, negative = cytotoxic"
CN(C)CC[C@@H](c1ccc(Cl)cc1)c1ccccn1,inactive,
NC(=O)NC(=O)Cc1ccccc1,inactive,
CC1=C(C/C=C(\C)CCC[C@H](C)CCC[C@H](C)CCCC(C)C)C(=O)c2ccccc2C1=O,inactive,
COc1ccccc1O,inactive,
Nc1nc2c(ncn2CCC(CO)CO)c(=O)[nH]1,inactive,
N[C@H]1C(O)O[C@H](CO)[C@@H](O)[C@@H]1O (stereo partly drawn),inactive,
C[C@@H](O)[C@H](N)C(=O)O,inactive,
CC1(C)[C@@H]2CC[C@@]1(C)C(=O)C2,inactive,
C[C@@H]1CCN(C(=O)[C@H](CCCN=C(N)N)NS(=O)(=O)c2cccc3c2NC[C@H](C)C3)[C@@H](C(=O)O)C1,inactive,
Nc1ccc(S(=O)(=O)Nc2ccccc2)cc1,inactive,
Oc1cccc(O)c1,inactive,
NCCNCCNCCNCCN,,0.711% [at 9.22 µM]
C[C@H](N)[C@H](O)c1cccc(O)c1,inactive,
O=C(Oc1ccccc1C(=O)O)c1ccccc1O,inactive,
Nc1ccc(S(=O)(=O)NC(=O)c2ccccc2)cc1,inactive,
Cc1cc2nc3c(=O)[nH]c(=O)nc-3n(C[C@H](O)[C@H](O)[C@H](O)CO)c2cc1C,inactive,
O=C1O[C@H]([C@@H](O)CO)C(O)=C1O,inactive,

# Assay: qHTS of pediatric cancer cell lines to identify multiple opportunities for drug repurposing: Primary screen for SK-N-MC cells (AID 1347093)
# Settings: SK-N-MC viability, CellTiter-Glo luminescence, 48 h; series mostly up to 46 µM
# Procedure, shortened: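 Metabolically active cells were quantified by ATP-dependent luminescence (CellTiter-Glo, 15 min at room temperature) following 48 h treatment. Cells had been plated at 500-1,000 per well and settled for 5 h beforehand.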
Structure (SMILES),Potency,"activity change, negative = cytotoxic"
C=CCn1c(=O)n([C@@H]2O[C@H](CO)[C@@H](O)[C@H]2O)c2nc(N)[nH]c(=O)c21,inactive,
O=C1c2c(O)cccc2Cc2cccc(O)c21,inactive,
CC1(C)OC(=O)NC1=O,inactive,
CCOc1ccc2ccccc2c1C(=O)N[C@@H]1C(=O)N2[C@@H]1SC(C)(C)[C@@H]2C(=O)O,inactive,
CC1CC(OC(=O)C(O)c2ccccc2)CC(C)(C)N1C (stereo not drawn),inactive,
OCC(CO)N[C@H]1C[C@](O)(CO)[C@@H](O)[C@H](O)[C@H]1O,inactive,
CCn1cc(C(=O)O)c(=O)c2cnc(N3CCNCC3)nc21,inactive,
CC1(C)CO[C@@H](CC(=O)O)CN1,inactive,
CCCCC(CC)COC(=O)c1ccccc1O (stereo not drawn),inactive,
CCN(CC)C(=O)Nc1ccc(OCC(O)CNC(C)(C)C)c(C(C)=O)c1 (stereo not drawn),inactive,
C[C@@H]1CC[C@@]2(OC1)O[C@H]1C[C@H]3[C@@H]4CC[C@H]5C[C@@H](O)CC[C@]5(C)[C@H]4CC(=O)[C@]3(C)[C@H]1[C@@H]2C,,6.15% [at 4.84 µM]
C[C@@H]1CN(c2c(F)c(F)c3c(=O)c(C(=O)O)cn(C4CC4)c3c2F)C[C@H](C)N1,inactive,
Cc1ccc(C(C)C)cc2c(C)ccc1-2,inactive,
Cc1cc(O)cc2c1O[C@](C)(CCC[C@H](C)CCC[C@H](C)CCCC(C)C)CC2,inactive,
COc1ccc(S(=O)(=O)Nc2nnc(CC(C)C)s2)cc1,inactive,
CCCCN1CCCC[C@H]1C(=O)Nc1c(C)cccc1C,inactive,
CC(=O)CCC(=O)O,inactive,

Structure (SMILES),Potency,"activity change, negative = cytotoxic"
CN(C)CC[C@@H](c1ccc(Cl)cc1)c1ccccn1,inactive,
NC(=O)NC(=O)Cc1ccccc1,inactive,
CC1=C(C/C=C(\C)CCC[C@H](C)CCC[C@H](C)CCCC(C)C)C(=O)c2ccccc2C1=O,inactive,
COc1ccccc1O,inactive,
Nc1nc2c(ncn2CCC(CO)CO)c(=O)[nH]1,inactive,
N[C@H]1C(O)O[C@H](CO)[C@@H](O)[C@@H]1O (stereo partly drawn),inactive,
C[C@@H](O)[C@H](N)C(=O)O,inactive,
CC1(C)[C@@H]2CC[C@@]1(C)C(=O)C2,inactive,
C[C@@H]1CCN(C(=O)[C@H](CCCN=C(N)N)NS(=O)(=O)c2cccc3c2NC[C@H](C)C3)[C@@H](C(=O)O)C1,inactive,
Nc1ccc(S(=O)(=O)Nc2ccccc2)cc1,inactive,
Oc1cccc(O)c1,inactive,
NCCNCCNCCNCCN,,-17.1% [at 9.22 µM]
C[C@H](N)[C@H](O)c1cccc(O)c1,inactive,
O=C(Oc1ccccc1C(=O)O)c1ccccc1O,inactive,
Nc1ccc(S(=O)(=O)NC(=O)c2ccccc2)cc1,inactive,
Cc1cc2nc3c(=O)[nH]c(=O)nc-3n(C[C@H](O)[C@H](O)[C@H](O)CO)c2cc1C,inactive,
O=C1O[C@H]([C@@H](O)CO)C(O)=C1O,inactive,
